Structures are written as SMILES. Among all 400,000 compounds or so, about 13,000 (3.2%) were called active. About 18% were inconclusive and are not listed. Calls follow the shape of the dose curve; as a rule, active = well fitted cell-killing curve with a large enough effect; inconclusive = small, poorly fitted or top-dose-only effect, or effect the other way; inactive = flat fitted curve, though single readings scatter. The list comes from a sample in which actives are over-represented; it also holds similar structures and randomly drawn compounds. Entries that show only a call come without a potency.
Potency is read from the fitted curve at half-maximal effect.

The assay in a line: qHTS assay for MDR1-selective chemotherapeutics: Primary screen using the drug-selected MDR subline cells KB-V1. Also: nearly all actives have a fitted effect of over 60% in size. The settings on record: KB-V1 MDR cells viability, CellTiter-Glo, 72 h; series mostly up to 46.1 µM. The method, boiled down:
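Readout: CellTiter-Glo luminescence, 10 min after addition. Cells: KB-V1 MDR subline, 72 h at 37 degrees C with compound. Analysis: corrected, normalized data fitted to concentration-effect curves.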
In the case of `O=S1(=O)CC(N2CCN(CCO)CC2)CN1Cc1cn(Cc2ccc(Cl)cc2)nn1` (stereo not drawn), the Potency result is “inactive”.
Take `Cc1ccccc1N1CCN(CC(=O)NCc2ccc(Cl)cc2)CC1`: the Potency entry is “inactive”.
On to `CCOc1ccc(NC(=O)Nc2ccc(N(C)C(C)=O)cc2)cc1`, for which the Potency entry is “inactive”.
Take `COc1ccc(CCNC(=O)c2cn(C)c3ccc(S(=O)(=O)N(C)C4CCCCC4)cc3c2=O)cc1OC`: the Potency entry is “inactive”.
With `CCc1nc2ccc(C(=O)N3CCN(c4cc(Cl)ccc4C)CC3)cc2nc1CC`, the Potency result is “inactive”.
As for `N#CCc1c[nH]c2ccc([N+](=O)[O-])cc12`, the entry is “inactive”; as for `Cc1ccc(NC(=O)Cn2cnc3nc4c(cc3c2=O)CCCC4)cc1Cl`, “inactive”.
To `CC(=O)c1sc(N2C(=O)c3oc4ccccc4c(=O)c3C2c2ccc(C)cc2)nc1C` (stereo not drawn) belongs “inactive”; to `S=C(NN=Cc1ccccn1)Nc1ccccn1`, “inactive”.
To `Cc1ccc(C(=O)CSc2nc(-c3ccccc3)nc3c2CCCC3)c(C)c1` belongs “inactive”.
Consider `CCOC(=O)C1=C(c2ccccc2)Nc2ncnn2C1c1ccc(Cl)cc1` (stereo not drawn), for which the Potency entry was “inactive”.
As for `Cc1cc(C)n(-c2nc(C(F)(F)F)nc3ccccc23)n1`, the entry is “inactive”; as for `COc1ccc(-c2ccc(=O)n(CC(=O)Nc3ccc(Br)cc3F)n2)cc1`, “inactive”; as for `COc1ccc(-c2nc(CN3CCC(C(=O)NCc4ccccc4)CC3)c(C)o2)cc1OC`, “inactive”.
To `Fc1ccc(CSc2nnc(-c3cc4c(s3)-c3ccccc3CC4)o2)cc1` belongs 20.6 µM (active); to `O=C(NC1CCCCCCC1)c1cccs1`, “inactive”; to `O=C(CSc1ncc(CO)n1Cc1ccc(Cl)cc1)NCc1ccc(F)cc1`, “inactive”.
To `CS(=O)(=O)c1cccc(-c2ccc3nncn3c2)c1` belongs “inactive”.
For `CC1(C)CN(CCc2ccccc2)C(=O)[C@H]1CC(=O)Nc1ccc(Br)cc1`, the Potency result was “inactive”.
Consider `O=C(NC1CCCCC1)c1cc(C2CC2)on1`, for which the Potency result is “inactive”.
Take `CN(Cc1ccccc1)C(=O)[C@@H]1CCCN1C(=O)[C@@H]1CCCN1C(=O)c1c(F)cccc1F`: the Potency result is “inactive”.
As for `COc1ccccc1CCNS(=O)(=O)c1cn(C)nc1C`, the entry is “inactive”; as for `CC(=O)NC(c1ccccc1)c1nc(-c2ccccc2C)cs1` (stereo not drawn), “inactive”.
As for `O=C(OCc1cc(=O)n2nc(C3CC3)sc2n1)c1ccccc1Cl`, the entry is “inactive”; as for `COc1ccc(C(C(=O)NC2CCCCC2)N(C(=O)Cc2c[nH]c3ccccc23)c2ccccc2)cc1OC` (stereo not drawn), 23.1 µM (active); as for `Cc1ccc(-c2cnc(C(O)c3cc(Cl)cc(Cl)c3)[nH]2)cc1` (stereo not drawn), “inactive”.
As to `CCOc1ccc(Br)cc1S(=O)(=O)Nc1cccc(S(=O)(=O)N(CC)CC)c1`, the Potency entry is “inactive”.
Take `COC(=O)c1c(-c2cccs2)csc1NC(=O)CSc1ncnc2sc(C)c(C)c12`: the Potency is 18.4 µM (active).
As for `Cc1sc(NC(=O)c2ccc3ncsc3c2)c(C(N)=O)c1C`, the entry is “inactive”; as for `O=S(=O)(c1ccc2c(c1)OCCO2)N1CCc2ccccc21`, “inactive”; as for `CNc1cnc(-c2cc(OC)c(OC)c(OC)c2)cn1`, “inactive”.
`c1ccc(CCN2CN=C(Nc3nc4ccccc4o3)NC2)cc1`: the Potency was 13 µM (active).
As for `COc1cccc(/C=C/C(=O)Nc2ccc3c(c2)OCCO3)c1`, the entry is “inactive”; as for `COc1ccc(CNC(=O)c2ccc(Br)s2)cc1OC`, “inactive”; as for `CCCCc1c(-c2ccc(Cl)cc2)ncn1CCc1ccccc1OC`, 13 µM (active).
`COc1cc(S(=O)(=O)N(Cc2cccs2)C2CC2)ccc1-n1cnnn1`: the Potency is 4.61 µM (active).
Turning to `CCCC(NCC(=O)Nc1ccccc1C(=O)NC1CC1)c1ccccc1` (stereo not drawn), the Potency result was “inactive”.
To `O=C(Nc1nnc(C2CC2)s1)c1cc(Cl)sc1Cl` belongs “inactive”; to `Oc1c(Cl)cc(Cl)c(Cl)c1Cc1c(O)c(Cl)cc(Cl)c1Cl`, 5.17 µM (active).
To `COC(=O)[C@H]1C[C@H](OC(=O)NCc2ccccc2)[C@@]2(O)CN(S(=O)(=O)c3ccc(C)cc3)CC2[C@H]1C(=O)OC` (stereo partly drawn) belongs “inactive”; to `CCn1ncc(C2=NOC(C(=O)Nc3ccccc3C(=O)OC)C2)c1C` (stereo not drawn), 18.4 µM (active); to `CC(C)CN1C(=O)CN(S(C)(=O)=O)CC1(C)C(=O)NCc1ccccc1` (stereo not drawn), “inactive”.
As for `COc1ccc(OC)c(CNC(=O)C2CCCN(c3nc4ccccc4o3)C2)c1` (stereo not drawn), the entry is “inactive”; as for `Cc1ccccc1Nc1nc(N)nc(CSc2ccccc2)n1`, “inactive”; as for `Cc1nn(-c2ccccc2)c(Cl)c1/C=C/C(=O)c1ccc(O)cc1`, 20.6 µM (active).
Turning to `CCC(=O)N1CCC(C)(C(=O)Nc2cc(OC)c(OC)c(OC)c2)C1` (stereo not drawn), the Potency entry is “inactive”.
To `COC(=O)c1ccc(C(=O)OC)c(NC(=S)N2CCCCC2)c1` belongs “inactive”; to `CCN(CC)S(=O)(=O)c1ccc(N2CCOCC2)c(NC(=O)C2COc3ccccc3O2)c1` (stereo not drawn), “inactive”; to `Cc1ccc(S(=O)(=O)n2nc(C)c(S(=O)(=O)N3CCCCCC3)c2C)cc1`, “inactive”.
With `Cc1ccc2nc(-c3ccco3)c(Cc3cccc(Cl)c3)n2c1`, the Potency result is “inactive”.
On to `COc1ccc(NC(=O)N(C)C[C@@H]2OCc3cn(nn3)CCCC(=O)N([C@H](C)CO)C[C@H]2C)c(OC)c1`, for which the Potency result is “inactive”.
As for `Cc1[nH]n(-c2cccc(Cl)c2)c(=O)c1/C=N/n1c(C)nc2ccccc2c1=O`, the figure is 7.31 µM (active); as for `CCCC(=O)N1CCN(c2nc3c(OC)ccc(C)c3s2)CC1`, “inactive”; as for `CCS(=O)(=O)N1Cc2ccccc2CC1C(=O)Nc1ccc(OC)cc1OC` (stereo not drawn), “inactive”.
As for `CC1Cc2ccccc2N1C(=O)CSc1nnc(C2CC2)n1C` (stereo not drawn), the entry is “inactive”; as for `CCCCC12CN3CC(C)(CN(C1)C3c1ccc(O)c(OC)c1)C2=O` (stereo not drawn), “inactive”.
With `COc1ccc(CN2C(=O)C(CC(=O)NCCN3CCOCC3)CC(C(=O)N(C(C)C)C(C)C)=C2C)cc1` (stereo not drawn), the Potency result is “inactive”.
As for `Cc1ccc(S(=O)(=O)N2CC[C@H]3[C@@H](C2)C(=O)C[C@@H](c2ccccc2)N3S(=O)(=O)c2ccc(C)cc2)cc1`, the entry is “inactive”; as for `Cc1c(C(=O)Nc2ccccn2)oc2ccc(Br)cc12`, 11.6 µM (active); as for `CC(C)(C)N1C(=O)c2c(C(=O)OCc3ccccc3)[nH]c(-c3ccccc3)c2C1=O`, “inactive”.
As for `CN(C(=O)Cn1nnc(-c2ccc(F)cc2)n1)C1CCS(=O)(=O)C1` (stereo not drawn), the entry is “inactive”; as for `CN(N=O)c1ccc(C=C2c3ccccc3-c3ccccc32)cc1`, “inactive”.
As for `Cc1nc(Nc2ccc(S(=O)(=O)N3CCCC3)cc2)c2nnn(Cc3ccccc3)c2n1`, the entry is “inactive”.

The values are drawn from PubChem BioAssay AID1347076 (National Center for Advancing Translational Sciences (NCATS), 2019).
